Assay results from the supplement of paper PMC3334620.
The full ranking holds about 33,000 sequences; the median of “E-score (-0.5 to 0.5)” is about -0.017, and the highest 2% start at about 0.3. Shown is part of a subset that was picked to be rich in the highest values.

These sequences were tested against T1, Sut1 (UniProt P53032) (assay: PBM E-score (8-mer binding enrichment) (E-score (-0.5 to 0.5)); higher = stronger / more preferred TF binding). Settings: protein concentration: 200 nM; construct: GST-full length.
T1 sequence: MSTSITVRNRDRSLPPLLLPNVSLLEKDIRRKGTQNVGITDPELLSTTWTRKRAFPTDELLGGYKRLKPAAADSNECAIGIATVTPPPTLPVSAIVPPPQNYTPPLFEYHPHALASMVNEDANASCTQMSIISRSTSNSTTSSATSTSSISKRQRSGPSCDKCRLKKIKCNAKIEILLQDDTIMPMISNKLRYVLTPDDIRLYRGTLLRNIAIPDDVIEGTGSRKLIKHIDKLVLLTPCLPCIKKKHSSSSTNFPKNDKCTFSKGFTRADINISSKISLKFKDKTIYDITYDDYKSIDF
Protocol: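 Universal 'all 10-mer' protein binding microarrays (Agilent AMADID 015681) probed with GST-tagged S. cerevisiae TFs (full-length or DBD) made by in vitro transcription/translation (PURExpress), about 100-200 nM. Bound TF was detected with fluorescent anti-GST. Each ungapped 8-mer (which stands for itself and its reverse complement) is scored by the PBM enrichment score (E-score), a modified Wilcoxon-Mann-Whitney statistic from -0.5 to +0.5, computed with the Universal PBM Analysis Suite. Scale: above 0.35 generally sequence-specific binding.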

| Sequence | PBM E-score |
| --- | --- |
| CAGAAATC | 0.0914 |
| AAGCTCCG | 0.455 |
| ATTTCGGA | 0.396 |
| AATCGGAA | 0.38 |
| AGGTCTAA | -0.0642 |
| CGGACTAA | 0.454 |
| CATCTGAA | 0.0794 |
| CGGGGTTA | 0.382 |
| TATATTGA | 0.332 |
| CATAATAA | 0.131 |
| CACAAACG | 0.127 |
| GCGCAAGC | -0.234 |
| GTTTTAAA | 0.296 |
| ACCCAGAC | -0.0554 |
| GACCCGTC | -0.239 |
| AGGAGTAG | -0.0194 |
| TATTCGAA | 0.0804 |
| AATAGCTC | -0.207 |
| AAATCCGC | -0.0542 |
| AAAACTCT | 0.0523 |
| GCTAAAAA | -0.0323 |
| CCTAAAGA | 0.0405 |
| CTCCGTTC | 0.32 |
| GCTCTTAC | 0.132 |
| CCCTTCAA | -0.068 |

| Sequence | PBM E-score |
| --- | --- |
| ATTCCAAA | 0.0401 |
| CATGTCCA | 0.0978 |
| AGGCGACC | -0.207 |
| GCAACTAC | 0.0638 |
| TATATAAA | 0.248 |
| AACTACAT | 0.141 |
| AACCGGAC | 0.345 |
| AATTATTG | 0.173 |
| ATCCAGAC | -0.0133 |
| ATAATATA | 0.301 |
| ACAGTTCG | 0.183 |
| CCAAACAC | -0.00595 |
| AAAGCTCC | 0.0815 |
| TAATCGTA | 0.0634 |
| CGGACTGC | 0.377 |
| TAAGCATA | 0.122 |
| CTTCCGAA | 0.233 |
| ACGGAGCA | 0.207 |
| GTCCGCTA | 0.258 |
| TACTCTCA | 0.0648 |
| CAGGTTAG | -0.082 |
| AGAACAGC | -0.0298 |
| CCATTATA | 0.135 |
| AATGCTTG | -0.238 |
| AGAGTCCC | -0.0834 |

| Sequence | PBM E-score |
| --- | --- |
| AGGAGTAC | -0.106 |
| CTTATGTA | 0.16 |
| ACGTATAG | 0.0316 |
| GACTCCGC | 0.429 |
| GCCCCGGA | 0.29 |
| CAGTATTA | 0.0764 |
| ATAACTCC | 0.365 |
| GCTTTGAA | -0.00621 |
| CGGCTCAG | -0.117 |
| ATATCGGA | 0.331 |
| AACTAGAG | 0.0891 |
| GCGCCCGA | -0.17 |
| ATTGTATA | 0.311 |
| AAATAAGT | 0.109 |
| CCTTAAAA | 0.0539 |
| ATTTCCGA | 0.231 |
| GGGACTCA | -0.288 |
| CCTAATTA | 0.039 |
| GGCTGTAC | -0.0774 |
| ACCTCAGC | -0.106 |
| GTGGGAAA | -0.0448 |
| CGCTGTAA | 0.00093 |
| AACCGAAT | 0.099 |
| ACAAGTCC | 0.374 |
| GTTTAACA | -0.00835 |

| Sequence | PBM E-score |
| --- | --- |
| CCGGACCA | 0.241 |
| AGGCTCCG | 0.357 |
| TGTTCGAA | 0.103 |
| AAACAAAA | 0.197 |
| TCTCGGAA | 0.215 |
| ATTATAAA | 0.275 |
| CCGACTCA | 0.0266 |
| CACCCTAC | -0.161 |
| ACTCGGAC | 0.411 |
| ATTTAATC | 0.307 |
| AATCCGAG | 0.0276 |
| CACTCCTC | -0.176 |
| AATTATTA | 0.305 |
| GTTCCGCA | 0.0832 |
| CGGGGTTC | 0.398 |
| GAAATTGC | -0.0449 |
| GCCTTGGA | -0.0418 |
| ACACCTCG | -0.103 |
| ACTGGGGC | -0.231 |
| AGACGGCT | -0.121 |
| AAGAGTCG | 0.00242 |
| AGAATACA | 0.117 |
| ACCCTCTA | -0.245 |
| CTGTCCGA | 0.192 |
| ACGCAAAC | -0.0168 |

| Sequence | PBM E-score |
| --- | --- |
| ATTACTCC | 0.318 |
| CCGCGGAG | 0.308 |
| AACGGACT | 0.444 |
| TAGTCGGA | 0.317 |
| TACAAATA | 0.303 |
| AACCCGAT | -0.0428 |
| AATTTTAC | 0.27 |
| CGATCCTC | -0.124 |
| AAAGCCCG | 0.208 |
| AGTATCAG | -0.0501 |
| GTATACAA | 0.179 |
| GGCTTACA | 0.0643 |
| AGATTGCC | -0.043 |
| GAAACTCA | 0.0707 |
| AGAGTCTG | -0.236 |
| AAATTAAA | 0.333 |
| ATCCGGTC | -0.00108 |
| CCTCCGAA | 0.121 |
| CTCCGTCC | 0.307 |
| CCCCAATC | -0.327 |
| GATACGGA | 0.364 |
| ATAAAATA | 0.323 |
| AGAACTCG | -0.03 |
| AATTCCCA | 0.0113 |
| AGGAAAGG | -0.294 |

| Sequence | PBM E-score |
| --- | --- |
| GCGCTAAC | -0.0641 |
| CCGATTGC | 0.109 |
| GAAGATTC | 0.171 |
| CATGAGCC | -0.195 |
| CATTGAAA | 0.249 |
| GGACGGCA | -0.0542 |
| ATTTATCG | 0.191 |
| AACTCACT | -0.151 |
| ATTATAAG | 0.193 |
| ATCTATAG | 0.11 |
| CTGACATC | 0.0186 |
| GATAAACA | 0.203 |
| CTGCTTGA | -0.153 |
| AAATCCGG | 0.36 |
| CCTCGGAC | 0.412 |
| GAAAGTCA | 0.049 |
| ATTACTCG | 0.0802 |
| AGGGCTGA | -0.161 |
| CCGGGTAA | 0.136 |
| CGGAGCCA | 0.294 |
| AGCGGACT | 0.406 |
| CCGGAGAC | 0.328 |
| AAGGTCTC | -0.0653 |
| CGAGTCCG | 0.426 |
| CATAAATA | 0.168 |

| Sequence | PBM E-score |
| --- | --- |
| AAGTTACC | 0.158 |
| TCGGTGAA | 0.0263 |
| AAACCCCC | -0.346 |
| CATGGCAG | -0.108 |
| GTTGCGCA | -0.226 |
| AGTCGGAA | 0.243 |
| AGGCCATG | -0.206 |
| ATTATATG | 0.134 |
| AGTACTCG | 0.0601 |
| CCTCGGGC | -0.209 |
| AAGCCAGG | -0.253 |
| GACTCCAA | -0.0971 |
| GGAGAGCA | -0.125 |
| CTAAGTCC | 0.114 |
| GTTGTTGA | 0.0996 |
| ACGGAGTC | 0.46 |
| AAACGGAG | 0.37 |
| TAATAATA | 0.282 |
| GTTTCAAA | 0.212 |
| ATTAATAA | 0.265 |
| GTGAACCA | 0.00963 |
| GAAACTTC | 0.0956 |
| TAGTCGCA | -0.0489 |
| CGGAGATC | 0.445 |
| AAAAATTA | 0.228 |

| Sequence | PBM E-score |
| --- | --- |
| AGGGGCCG | -0.272 |
| CAAGTCAC | -0.0175 |
| CGGAGAAG | 0.36 |
| GAGAAGGC | -0.0615 |
| GCTCCCCC | -0.444 |
| CCGTACTA | 0.297 |
| CAGTATAG | 0.0135 |
| CGCTCCAC | -0.012 |
| ACGTAACT | 0.009 |
| CATCCACC | -0.0255 |
| ACTATTTG | 0.252 |
| GTTCCGAA | 0.267 |
| GGGACCAA | -0.115 |
| AATTGACC | 0.0635 |
| AATTAAAC | 0.329 |
| CGCTAGTA | 0.101 |
| TGCGTTAA | -0.00864 |
| GAACGTGC | -0.234 |
| ACTGGAAT | 0.0551 |
| TATATAGA | 0.278 |
| AAACGGTA | 0.0446 |
| CTGCTATC | 0.134 |
| CAGCAAAG | -0.0349 |
| GTTTGGTA | 0.178 |
| ATTCTCCC | -0.0729 |

| Sequence | PBM E-score |
| --- | --- |
| CACCCCTC | -0.352 |
| TAGGTACA | -0.0499 |
| ACGCGGAG | 0.362 |
| CCGGACAC | 0.112 |
| GAGTTAAA | 0.13 |
| CTAATAAA | 0.197 |
| CAAGCAAC | -0.124 |
| ATCGGAAA | 0.302 |
| GACTCGCC | -0.158 |
| AATGTCCA | 0.0363 |
| AGGACTAG | -0.0577 |
| TTAAATAA | 0.259 |
| CAAGTTGC | 0.0786 |
| GGGACTGA | -0.185 |
| AAAAGCAA | 0.242 |
| CCTGGTCA | -0.307 |
| CTAATAAC | 0.14 |
| AGTAATTC | 0.307 |
| CTTATTTC | 0.207 |
